Inconclusive results are not listed. A number with no mark means an inactive call. Calls of active or inactive are those of the source. The call rests on the fitted dose curve; in most records, active means well fitted inhibition curve with a large enough effect; inconclusive means small, poorly fitted or top-dose-only effect; inactive means flat fitted curve, though single readings scatter.

A short description of assay [1]: qHTS profiling for inhibitors of Plasmodium falciparum proliferation (AID 504749).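 On activity, negative = inhibition: 0% = DMSO vehicle and full inhibition = artemisinin control.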 On all read-outs here: nearly all actives have a fitted effect of over 60% in size. Particulars: P. falciparum in erythrocytes, SYBR Green DNA, 72 h; for activity, negative = inhibition: at 28.7 µM (top of the series). The procedure, abridged:
(§1)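 Fluorescence of SYBR Green-bound parasite DNA, read at 485/535 nm, served as the growth measure. Infected erythrocytes were cultured with compound 72 h; artemisinin (0.29 uM) and DMSO wells defined the normalization range.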
For orientation: Quantitative high-throughput screening tests each substance at several concentrations.

In another assay the test system is 3D7. Described as above. Particulars: P. falciparum in erythrocytes, SYBR Green DNA, 72 h; series mostly up to 28.7 µM. The procedure, abridged: as §1
The test system of another assay is 7G8. The assay is described as above. Particulars: P. falciparum in erythrocytes, SYBR Green DNA, 72 h; series mostly up to 28.7 µM. The procedure, abridged:
as §1

For the next assay, the system named is AA1029. Described as above. The following applies: P. falciparum in erythrocytes, SYBR Green DNA, 72 h; series mostly up to 28.7 µM. The procedure, abridged: as §1
The subject of the next assay is AS120. The assay is described as above. The following applies: P. falciparum in erythrocytes, SYBR Green DNA, 72 h; series mostly up to 28.7 µM. Summed up:
as §1

For the next assay, the system named is ATS189. The assay is described as above. Particulars: P. falciparum in erythrocytes, SYBR Green DNA, 72 h; series mostly up to 28.7 µM. The procedure, abridged:
as §1

The next assay deals with ATS95. Described as above. Particulars: P. falciparum in erythrocytes, SYBR Green DNA, 72 h; series mostly up to 28.7 µM. Summed up: as §1
For a further assay, the system named is C2A. Described as above. Particulars: P. falciparum in erythrocytes, SYBR Green DNA, 72 h; series mostly up to 28.7 µM. Summed up: as §1
Another assay concerns CP185. The description is as above. Particulars: P. falciparum in erythrocytes, SYBR Green DNA, 72 h; series mostly up to 28.7 µM. Summed up:
as §1

In another assay the test system is CP191. Described as above. Particulars: P. falciparum in erythrocytes, SYBR Green DNA, 72 h; series mostly up to 28.7 µM. The procedure, abridged: as §1
Potency means the concentration at half of the fitted maximal effect.

For the compound `CN1C2CCC1CC(OC(c1ccccc1)c1ccc(Cl)cc1)C2` (stereo not given), the Potency in [1] (parasite line A) was 5.01 µM (active); in assay [1] (parasite line B) it was 7.08 µM (active); in the assay with 3D7, 12.6 µM (active); in the assay with 7G8 it was 4.47 µM (active); in the assay with AA1029, 11.2 µM (active); in the assay with AS120, 11.2 µM (active). Further, the Potency was 10 µM (active) in the assay on ATS189; 8.91 µM (active) with ATS95; 11.2 µM (active) in the assay with C2A; 12.6 µM (active) in the assay with CP185; 4.47 µM (active) in the assay with CP191.
For `O=C(NCNC(=O)NC1C(=O)NC(=O)N1CO)NC1C(=O)NC(=O)N1CO` (stereo not given), the activity, negative = inhibition in assay [1] (parasite line A) is 15.1%; in assay [1] (parasite line B), 8.84%. For the same compound, the Potency entry in the assay on 3D7, in the assay with 7G8, in the assay on AA1029, in the assay with AS120, in the assay on ATS189 and in the assay on ATS95 was “inactive” throughout. In addition, the Potency result in the assay with C2A, in the assay with CP185 and in the assay with CP191 was “inactive” each time.
Turning to `Oc1cccc[c]1[Hg][Cl]`, the Potency is 5.01 µM (active) in [1] (parasite line A); 6.31 µM (active) in [1] (parasite line B); 8.91 µM (active) in the assay with 3D7; 1.78 µM (active) in the assay with 7G8; 11.2 µM (active) with AA1029; 7.94 µM (active) with AS120. Besides, the Potency in the assay on ATS189 was 12.6 µM (active); in the assay on ATS95, 10 µM (active); in the assay with C2A, 12.6 µM (active); in the assay with CP185, 7.94 µM (active); in the assay on CP191 it was 10 µM (active).
Turning to `C#CC(C)(O)CC` (stereo not given), the activity, negative = inhibition in assay [1] (parasite line A) was 3.88%; in assay [1] (parasite line B) it was -6.77%. The Potency entry in the assay with 3D7, in the assay on 7G8, in the assay with AA1029, in the assay with AS120, in the assay on ATS189 and with ATS95 was “inactive” each time. Further, the Potency result in the assay on C2A, in the assay with CP185 and in the assay with CP191 was “inactive” throughout.
For the compound `Cn1sc(Cl)cc1=O`, the activity, negative = inhibition was 11.9% in [1] (parasite line A) and 7.44% in [1] (parasite line B). Besides, the Potency entry in the assay with 3D7, in the assay on 7G8, with AA1029, with AS120, with ATS189 and in the assay with ATS95 was “inactive” throughout. For the same compound, the Potency result in the assay on C2A, in the assay with CP185 and in the assay on CP191 was “inactive” in each case.
As to `NCC(O)c1cccc(O)c1` (stereo not given), the activity, negative = inhibition in [1] (parasite line A) was 5.65%; in assay [1] (parasite line B) it was 12%. In addition, the Potency result in the assay with 3D7, in the assay with 7G8, in the assay on AA1029, with AS120, in the assay with ATS189 and in the assay on ATS95 was “inactive” in each case. For the same compound, the Potency result in the assay on C2A, in the assay on CP185 and with CP191 was “inactive” in each case.
In the case of `CCCN1CCCC2Cc3[nH]ncc3CC21` (stereo not given), the activity, negative = inhibition in [1] (parasite line A) was 7.25%; in assay [1] (parasite line B), 13.9%. Besides, the Potency entry in the assay on 3D7, in the assay on 7G8, in the assay with AA1029, with AS120, with ATS189 and in the assay with ATS95 was “inactive” in each case. In addition, the Potency entry with C2A, in the assay with CP185 and in the assay on CP191 was “inactive” in each case.
Take `O=[N+]([O-])c1ccc(F)c([N+](=O)[O-])c1`: the results for the activity, negative = inhibition in [1] (parasite line A) and in assay [1] (parasite line B) were 14.6% and 11.6%, respectively. Also, the Potency entry in the assay on 3D7, with 7G8, with AA1029, in the assay with AS120, in the assay on ATS189 and in the assay on ATS95 was “inactive” in each case. For the same compound, the Potency entry in the assay on C2A, in the assay with CP185 and in the assay with CP191 was “inactive” in each case.
`N#CC(C#N)=Cc1cc(O)c(O)c(O)c1`: the Potency in assay [1] (parasite line A) is 11.2 µM (active); in [1] (parasite line B), 11.2 µM (active); in the assay with 3D7, 10 µM (active); in the assay with 7G8 it was 4.47 µM (active); with AA1029, 12.6 µM (active); with AS120 it was 8.91 µM (active). Moreover, the Potency in the assay with C2A is 10 µM (active); in the assay on CP185, 8.91 µM (active).
Take `[N-]=[N+]=CC(=O)OCC(N)C(=O)O` (stereo not given): the activity, negative = inhibition was 3.54% in [1] (parasite line A) and -4.07% in [1] (parasite line B). For the same compound, the Potency entry in the assay on 3D7, with 7G8, in the assay on AA1029, in the assay on AS120, in the assay with ATS189 and with ATS95 was “inactive” in each case. In addition, the Potency entry in the assay on C2A, with CP185 and in the assay with CP191 was “inactive” in each case.
As to `FC(F)OC(F)(F)C(F)Cl` (stereo not given), the results for the activity, negative = inhibition in [1] (parasite line A) and in [1] (parasite line B) were 10.8% and 14%, respectively. The Potency result in the assay with 3D7, with 7G8, in the assay with AA1029, with AS120, in the assay on ATS189 and with ATS95 was “inactive” throughout. For the same compound, the Potency result in the assay with C2A, in the assay on CP185 and with CP191 was “inactive” throughout.
As to `O=C(O)C(Cl)(Cl)Cl`, the activity, negative = inhibition in assay [1] (parasite line A) was 7.18%; in assay [1] (parasite line B), 2%. In addition, the Potency entry with 3D7, in the assay on 7G8, in the assay on AA1029, in the assay with AS120, in the assay with ATS189 and in the assay on ATS95 was “inactive” each time. Also, the Potency result in the assay on C2A, in the assay on CP185 and with CP191 was “inactive” in each case.
As for `C=CCN1CCC23c4c5ccc(O)c4O[C@H]2C(=O)CC[C@@]3(O)C1C5` (stereo not given in full), the activity, negative = inhibition in assay [1] (parasite line A) is 8.48%; in assay [1] (parasite line B), -7.58%. The Potency result in the assay with 3D7, with 7G8, in the assay with AA1029, in the assay with AS120, in the assay with ATS189 and in the assay on ATS95 was “inactive” each time. Also, the Potency entry in the assay on C2A, in the assay on CP185 and in the assay with CP191 was “inactive” in each case.
`CCCC(C)C1(CC)C(=O)NC(=O)NC1=O` (stereo not given): the activity, negative = inhibition was 2.58% in assay [1] (parasite line A) and 0.184% in assay [1] (parasite line B). The Potency entry with 3D7, with 7G8, with AA1029, in the assay on AS120, with ATS189 and in the assay with ATS95 was “inactive” each time. Moreover, the Potency result in the assay on C2A, in the assay on CP185 and in the assay on CP191 was “inactive” each time.
Take `C[N+]1(C)C2CCC1CC(OC(=O)c1c[nH]c3ccccc13)C2` (stereo not given): the activity, negative = inhibition in [1] (parasite line A) was 3.31%; in [1] (parasite line B), 10.8%. Moreover, the Potency entry in the assay on 3D7, with 7G8, with AA1029, in the assay on AS120, with ATS189 and with ATS95 was “inactive” throughout. Besides, the Potency result in the assay on C2A, in the assay on CP185 and in the assay on CP191 was “inactive” in each case.
For the compound `CCC1(c2ccccc2)C(=O)NC(=O)NC1=O`, the results for the activity, negative = inhibition in [1] (parasite line A) and in [1] (parasite line B) were 5.22% and 9.88%, respectively. The Potency result in the assay on 3D7, with 7G8, in the assay with AA1029, in the assay on ATS189, with ATS95 and with C2A was “inactive” each time. For the same compound, the Potency entry in the assay with CP185 and in the assay with CP191 was “inactive” each time.
Regarding `CCC(N)Cc1c[nH]c2ccccc12` (stereo not given), the activity, negative = inhibition is -18.9% in assay [1] (parasite line A) and 9.32% in assay [1] (parasite line B). Further, the Potency result with 3D7, with 7G8, with AA1029, in the assay with AS120, in the assay with ATS189 and in the assay with ATS95 was “inactive” each time. Further, the Potency result in the assay with C2A, in the assay with CP185 and in the assay on CP191 was “inactive” throughout.
On to `CCOC(=O)c1ccccc1C(=O)OCC`, for which the activity, negative = inhibition in assay [1] (parasite line A) is 8.38%; in assay [1] (parasite line B) it was -4.32%. Besides, the Potency entry in the assay with 3D7, in the assay on 7G8, in the assay on AA1029, with AS120, in the assay with ATS189 and with ATS95 was “inactive” each time. Also, the Potency entry in the assay on C2A, with CP185 and in the assay on CP191 was “inactive” in each case.
Turning to `COc1ccc2c(c1OC)C(=O)OC2C1c2cc3c(cc2CCN1C)OCO3` (stereo not given), the activity, negative = inhibition in assay [1] (parasite line A) was 9.94%; in assay [1] (parasite line B), 3.46%. The Potency entry in the assay on 3D7, in the assay with 7G8, in the assay on AA1029, with AS120, in the assay on ATS189 and in the assay with ATS95 was “inactive” each time. Further, the Potency entry in the assay on C2A, in the assay with CP185 and with CP191 was “inactive” in each case.
